Most compounds without a hit are left out; they make up all but 1.9% or so of the library.
PP1 counter – PP1-alpha phosphatase inhibitors, primary screen, counter-screen for PP5 inhibitor project, biochemical, fluorescence, OMFP substrate, single point | purified PP1alpha | inhibition, % at 6.7 µM | hit rate 0.9% among 320,000 | Serine/threonine-protein phosphatase PP1-alpha catalytic subunit (Homo sapiens), P62136;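 active = inhibition above the mean inhibition of all tested compounds plus 3 SD, computed separately for each screening campaign, cut at about 15% in these data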
Target sequence (P62136 whole entry, looked up): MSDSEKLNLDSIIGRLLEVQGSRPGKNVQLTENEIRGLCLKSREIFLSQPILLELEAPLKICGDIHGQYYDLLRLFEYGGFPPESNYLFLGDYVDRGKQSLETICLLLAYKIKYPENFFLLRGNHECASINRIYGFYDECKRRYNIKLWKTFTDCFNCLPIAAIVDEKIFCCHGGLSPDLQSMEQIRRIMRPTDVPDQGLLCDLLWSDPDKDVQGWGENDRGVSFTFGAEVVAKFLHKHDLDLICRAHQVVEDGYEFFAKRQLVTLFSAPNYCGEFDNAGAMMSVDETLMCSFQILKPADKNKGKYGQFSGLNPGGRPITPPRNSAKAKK
PP5 inh – PP5 phosphatase inhibitors, primary screen, biochemical, fluorescence; inhibition, % at 6.7 µM; hit rate 0.18% among 320,000; AID 1987, 2009; Serine/threonine-protein phosphatase 5 (Homo sapiens), P53041; purified PP5c, OMFP substrate fluorescence;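 active = inhibition above the campaign's mean inhibition across all tested compounds plus 3 SD, cut at about 9.5% in these data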
ATG4B inhibitor – ATG4B protease inhibitors, primary screen, biochemical, fluorescence, uHTS; ATG4B cleavage of LC3-PLA2, NBD-HPC fluorescence, 1 h; AID 504462, 2011; inhibition, % at 8.33 µM; hit rate 0.51% among 340,000; Cysteine protease ATG4B (Homo sapiens), Q9Y4P1; in the data active = inhibition above about 40%
H9c2 protect – cardioprotection against H2O2-induced cell death, primary screen, uHTS, H9c2 cells, ATPLite luminescence; H9c2 cardiomyocytes, H2O2 injury protection, 2 h; protection from H2O2 cell death, % at 20 µM; hit rate 0.63% among 360,000;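 active = compounds giving at least 50% protection of heart cells from peroxide-induced death in the single-dose screen, raw or plate-pattern-corrected value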
Numbers stand for hits; i = inactive; nt = no result shown.

SMILES	PP1 counter	PP5 inh	ATG4B inhibitor	H9c2 protect
CCCCCC(=O)N/N=C(\C)c1ccccn1	i	i	i	61.2
Cc1cccc(C(=O)N/N=C2\CS(=O)(=O)N(C)c3ccsc32)c1	i	i	i	63.6
CCCOc1cccc(-c2nn(-c3ccccc3)cc2/C=C(\C#N)C(=O)NCCCn2ccnc2)c1	i	i	i	i
Cc1onc(-c2ccccc2)c1C(=O)NC(=S)NNC(=O)c1ccncc1	i	i	i	i
O=C(N/N=C/c1ccccn1)c1cc(C2CC2)nc2ccccc12	i	i	i	55.4
CC(Oc1ccc(Cl)cc1Cl)C(=O)OCC(=O)c1c(N)n(C)c(=O)n(C)c1=O (centres undefined)	i	i	i	i
O=C(Nc1nc2ccccc2n1Cc1ccccc1)c1ccco1	i	i	i	58
COc1ccc(OC)c(Nc2cc3ccccc3c(=O)[nH]2)c1	i	i	i	54
CCCNC(=O)N(C)C[C@H]1Oc2ncc(Br)cc2C(=O)N([C@H](C)CO)C[C@H]1C	nt	nt	nt	i
CCc1nc(SCC(=O)N2c3ccccc3CC2C)c2c(C)c(C)sc2n1 (centres undefined)	i	i	82.6	i
CC(C)Nc1ccc(C(CC(N)=O)NC(=O)Cc2ccc(Br)cc2)cc1[N+](=O)[O-] (centres undefined)	i	i	i	i
CCOC(=O)c1sc2c(c1C)c(=O)n(CCO)c(=O)n2Cc1ccccc1	i	i	i	i
COC(=O)c1cc2ccccn2c2c(C(=O)OC)c(C(=O)OC)cc1-2	i	i	i	79.4
O=C(Cn1[nH]c(=O)c2ccccc2c1=O)N1CCN(S(=O)(=O)c2ccc(Cl)cc2)CC1	i	i	i	74
CC(C)(C)c1cc(C(=O)C[n+]2ccc(C(=O)NCCCO)cc2)cc(C(C)(C)C)c1O	i	i	i	i
Cn1nc(C(=O)Nc2nc(-c3ccccn3)cs2)c2ccccc2c1=O	nt	nt	i	55
CCCC/C=C1/CCC(CN(C)C)C1=O (centres undefined)	nt	nt	i	i
O=C1CC2(CCN(C(=O)c3cccc(F)c3)CC2)Oc2ccccc21	i	i	i	i
O=C(CCCN1C(=O)c2cccc3cccc(c23)C1=O)N1CCN(c2ccccc2O)CC1	i	i	i	67
O=Cc1ccccc1-c1cn(CCCOCc2ccccc2)nn1	i	i	i	i
O=c1[nH]c(SCc2n[nH]c(=S)n2-c2ccccc2)nc2sc3c(c12)CCC3	i	i	i	62
OCCN1CCN(C2Cc3cc(Cl)ccc3Sc3ccc(Cl)cc32)CC1 (centres undefined) (tested in a mixture with another compound)	15.3	i	i	i
C[C@@H]1CN([C@H](C)CO)S(=O)(=O)c2ccc(C#Cc3ccccc3F)cc2O[C@H]1CN(C)C(=O)c1ccc2c(c1)OCO2	nt	nt	nt	106
O=C(O)C1C2C=CC(O2)C1C(=O)Nc1ccccc1C(F)(F)F (centres undefined)	i	i	i	i
COc1cc(C)cc2oc(=O)c(CC(=O)N3CCN(C(=O)C4COc5ccccc5O4)CC3)c(C)c12 (centres undefined)	i	i	i	47.0
SMILES	PP1 counter	PP5 inh	ATG4B inhibitor	H9c2 protect
CCOC(=O)C1=C(COC(=O)/C=C/c2ccc(Cl)cc2)NC(=O)NC1C (centres undefined)	i	i	i	i
COCCCn1c(C)nc2c(c1=O)c1nc3ccccc3nc1n2CCc1ccccc1	i	i	i	57.6
CCCCN(Cc1nc2ccccc2c(=O)[nH]1)C(=O)CN1C(=O)NC2(CCCCC2)C1=O	i	i	i	83
COc1ccccc1N1CCN(S(=O)(=O)CCNC(=O)c2ccccc2Br)CC1	i	i	i	i
CCN(CC)C(=O)C1CCCN(c2ccc([N+](=O)[O-])cc2/C=N/NC(=O)c2cccc(Br)c2)C1 (centres undefined)	17.2	i	i	i
COc1ccc(OCc2n(CC(=O)OC3CC(C)CCC3C(C)C)c3ccccc3[n+]2C)cc1 (centres undefined)	16	i	i	i
O=C(NCCC1=CCCCC1)c1ccc(Br)o1	i	i	i	i
O=c1cc(-c2ccc(O)c(O)c2)oc2c1ccc1ccccc12	i	i	i	i
COc1cccc(NC(=O)COc2ccc(C)cc2)c1	i	i	i	i
O=C(c1nn(Cc2ccccc2)c(=O)c2ccccc12)N1CCc2ccccc2C1	i	i	i	i
CCOc1ccc(CCNC(=O)c2cc3c(C)nccc3[nH]c2=O)cc1OCC	i	i	i	72
CCOc1ccc2nc(N=NC3=C(O)CC(C)(C)CC3=O)sc2c1	i	i	i	51
CCCn1c(NC(=O)c2ccccc2)nc2ccccc21	i	i	i	52
CC(Sc1n[nH]c(N)n1)C(=O)Nc1cccc2ccccc12 (centres undefined)	i	i	i	i
CSCc1c(C(=O)OCC(=O)c2ccc[nH]2)oc2ccccc12	nt	nt	46.2	i
CCCCCCCCN1[C@@H](CC(=O)OC)c2cc(F)ccc2S1(=O)=O	i	i	i	i
CCCn1nc([N+](=O)[O-])c(C(C#N)c2nc3ccccc3o2)c(Cl)c1=O (centres undefined)	i	i	84.2	i
CCC(C)c1ccccc1N1CC(C(=O)Nc2ccc(S(=O)(=O)N3CCOCC3)cc2)CC1=O (centres undefined)	i	i	i	i
O=c1cc(COc2ncnc3c(Cl)cc(Cl)cc23)nc2sccn12	i	i	i	54.6
c1ccc(CSc2nnc(-c3ccco3)n2Cc2ccco2)cc1	i	i	i	i
Cc1cc(NC(=S)N(Cc2ccc(Br)cc2)Cc2ccc(C(=O)O)cc2)ccc1Cl	15.9	i	i	i
COc1ccc(C(C(=O)NC2CCCCC2)N(Cc2cccs2)C(=O)Cc2c[nH]c3ccccc23)cc1OC (centres undefined)	i	i	i	52
CCN(CC)CCn1c(NC(=O)c2ccc(Cl)cc2)nc2ccccc21	i	i	i	62
O=C(c1ccc(Cn2c(=O)[nH]c3ccsc3c2=O)cc1)N1CCN(c2ccccc2)CC1	i	i	i	i
O=S(=O)(Nc1cccc(-c2ccc(N3CCCCCC3)nn2)c1)c1ccc(C(F)(F)F)cc1	16.6	i	i	i
SMILES	PP1 counter	PP5 inh	ATG4B inhibitor	H9c2 protect
O=C(COc1ccccc1)NCC(=O)N/N=C/c1ccc(O)cc1O	i	i	i	60
Cc1cccc(N(C(=O)c2snc(C(N)=O)c2N)C(C(=O)NC2CCCC2)c2ccco2)c1 (centres undefined)	nt	nt	i	i
CC(Oc1cccc(Br)c1)C(=O)NNC(=O)c1ccccn1 (centres undefined)	nt	nt	i	79
COc1ccc(C=CC(=O)c2ccc(OC)c(OC)c2)cc1O	nt	nt	nt	i
CC(C)CN(C(=O)COC(=O)CNC(=O)c1sc2ccccc2c1Cl)C1CCS(=O)(=O)C1 (centres undefined)	i	i	i	i
C=CCOc1ccc(/C=C2\SC(=Nc3cccnc3)NC2=O)cc1	15.5	i	i	i
COc1ccccc1NC(=O)c1ccc(NC(=O)Cc2n[nH]c(=O)c3ccccc23)cc1	i	i	i	70.5
CCOc1ccc(C(C)NC(=S)NCc2ccc(Cl)cc2)cc1 (centres undefined)	i	i	i	i
N#CCC(=O)N/N=C/c1ccc(OCc2ccccc2)cc1	i	i	i	i
CN1c2ccsc2/C(=N/NC(=O)c2c(F)cccc2F)CS1(=O)=O	i	i	i	i
O=C(N/N=C/c1ccccc1O)C1SCCCS1	i	i	i	70
CCOC(=O)c1ccc(NC(=O)C2C3CCC(C3)C2C(=O)O)cc1 (centres undefined)	i	i	i	i
O=c1[nH]cnc2sc3c(c12)CCC3	i	i	i	60
CC(OC(=O)C1CC1)C(=O)Nc1cc(Cl)cc(Cl)c1 (centres undefined)	nt	nt	i	i
CCN(CC)S(=O)(=O)c1ccc2oc(C(=O)NCC3COc4ccccc4O3)c(C)c2c1 (centres undefined)	i	i	i	54.0

Source: PubChem
